Screen size: about 52,000 compounds; about 4,300 (8.3%) were called active. Shown is part of a subset that was picked to be rich in actives. Values without a mark were called inactive. Cut-off read from the data, not from the text of the source: active = survival mostly below about 52% (no sharp cut-off); inactive = mostly above about 56%.
System: DeltatarO mutant
Assay: S. aureus survival, RN4220 and DeltatarO strains – OD600, teichoic acid synthesis inhibitors, primary screen (AID 463173)
Details: S. aureus RN4220 wild type/DeltatarO growth, OD600, 18 h, hits give low values, screened at 18.75 µg/mL (by protocol)

Compound | survival
Cc1ccc(-n2ncc(C(=O)NCc3ccccc3)c2C2CCN(C(=O)OC(C)(C)C)CC2)cc1 | 94%
Cc1cccc(OCC(=O)Nc2cccc3cccnc23)c1C | 60% (active)
CNCC(O)COc1ccccc1 (centres undefined) | 94%
Cc1ccc2nc(Nc3cccc(Cl)c3C)c(-n3nc(C)cc3C)nc2c1 | 123%
COc1ccc(CNC(=O)c2sc3nc[nH]c(=O)c3c2C)cc1 | 75%
C=CCSc1nsc(N)n1 | 75%
CCc1ccc(-c2nc(CSCC(=O)N3CCN(c4ccc(F)cc4)CC3)c(C)o2)cc1 | 73%
CCOC(=O)c1ccc(NC(=O)c2nc(S(=O)(=O)Cc3ccccc3)ncc2Cl)cc1 | -2% (active)
Cc1ccc(CS(=O)(=O)c2ncc(Cl)c(C(=O)Nc3nc4ccc(F)cc4s3)n2)cc1 | 9% (active)
CCCCn1c(NCc2ccc(N(C)C)cc2)nc2ccccc21 | 52%
O=C(CCn1c(=O)oc2ccccc21)n1c(=O)oc2ccccc21 | 108%
CC1CCC(Nc2nnnn2-c2ccccc2)CC1 (centres undefined) | 87%
CCn1c(NCc2cccc(Cl)c2)nc2ccccc21 | 102%
CCCCSc1nc2sc3c(c2c(=O)n1-c1ccccc1C)CC(C)(C)OC3 | 48%
CCOC(=O)c1ccc(NC(=O)c2oc3c(c2C)-c2nn(Cc4ccccc4Cl)cc2CC3)cc1 | 68%
Cc1ccc(O)c(NC(=O)c2cc(-c3ccccc3O)no2)c1 | 80%
O=S(=O)(c1ccc(Cl)cc1)c1nnn2c1nc(N1CCCCC1)c1sccc12 | 52%
Cc1ccc(NC(=O)c2cnc(SCC(=O)N3CCCc4ccccc43)n(C)c2=O)cc1C | 85%
CC(=O)Nc1nonc1-c1nnc(SCc2ccc(C)cc2)n1C | 48%
CC(=O)N1CCCn2c1nc1ccccc12 | 92%
CC(=O)Nc1ccc(NC(=O)c2oc3ccc4c(c3c2C)C(=O)CC(C)(C)O4)cc1 | 75%
Cc1cccc(C)c1-n1ncc(C(=O)NCCN2CCOCC2)c1C1CCN(C(=O)OC(C)(C)C)CC1 | 101%
CC(=O)NC(C)c1nc2ccccc2n1Cc1ccccc1Cl (centres undefined) | 83%

Compound | survival
O=C(O)c1cccc(NC2SC(=O)N(c3ccccc3)C2=O)c1 (centres undefined) | 107%
CCCCS(=O)(=O)c1oc(-c2cccs2)nc1S(=O)(=O)c1ccc(F)cc1 | 56%
Cc1ccccc1NC(=O)c1c(NC(=O)c2ccncc2)sc2c1CCC(C(C)(C)C)C2 (centres undefined) | 110%
O=C(O)C1C2C=CC(C2)C1C(=O)N1CCN(Cc2ccccc2)CC1 (centres undefined) | 59%
O=C(NCCc1ccc(Cl)cc1)C(=O)NCC(c1ccco1)S(=O)(=O)c1ccc(Cl)cc1 (centres undefined) | 94%
COc1cccc(NS(=O)(=O)c2ccc3c(c2)[C@H]2C=CC[C@H]2[C@@H](c2ccccc2Cl)N3)c1 | 163%
Cc1cccc(CNC(=O)c2ccc3c(c2)N(C)CCS3)c1 | 65%
O=C(NCCS(=O)(=O)N1CCN(c2ccccc2F)CC1)C1CC(=O)N(c2ccc(F)cc2)C1 (centres undefined) | 90%
CCc1ccccc1NC(=O)Cn1c(=O)n(Cc2ccc(OC)cc2)c(=O)c2oc3ccccc3c21 | 70%
Cc1cc2oc(C(=O)Nc3c(C(=O)Nc4ccccc4)oc4ccccc34)cc(=O)c2cc1C | 106%
O=C(CCCCn1c(=O)c2ccccc2n(CC(=O)Nc2ccc(F)cc2F)c1=O)NCCc1ccccc1 | 92%
COc1cc(-c2nc3nc[nH]n3c2Nc2ccc(C(C)C)cc2)ccc1O | 70%
Nc1ccc2nc(-c3ccc(O)cc3)sc2c1 | 120%
Cc1ccc2oc(C(=O)Nc3sc4c(c3C(=O)NCc3ccccc3)CCCC4)cc(=O)c2c1 | 66%
COc1ccccc1NC(=O)C1=C(C)Nc2nc(SC)nn2C1c1ccccc1Cl (centres undefined) | 87%
COc1ccc(N(Cc2nnc3n2CCCCC3)C(=O)Nc2cccc(C)c2)cc1Cl | 81%
CCOc1ccc(Oc2nc(NC)nc(N3CCOCC3)n2)nn1 | 99%
O=C(NCc1ccco1)C(c1ccccc1)N(CCc1ccccc1)C(=O)Cn1nnc2ccccc21 (centres undefined) | 99%
Cc1ccccc1Cc1c(C)nc2nc(SCC(=O)N(C)c3ccccc3)nn2c1C | 78%
C=CCN=C1SC(C)C(=O)N1S(=O)(=O)c1ccccc1 (centres undefined) | 57%
O=C(c1ccccc1Cl)N1CCCC(c2nc3c(nnn3Cc3ccc(F)cc3F)c(=O)[nH]2)C1 (centres undefined) | 56%
Cc1ccc(S(=O)(=O)c2nnn3c2nc(NCc2ccc4c(c2)OCO4)c2sccc23)cc1 | 113%
Cc1cc(C)c2c(=O)cc(C(=O)Nc3nc4ccc(F)cc4s3)oc2c1 | 61%

Compound | survival
CCOC(=O)c1cc(-c2ccccc2)n(-c2cccc(C(=O)Nc3cc(OC)cc(OC)c3)c2)c1C | 81%
Cc1ccc(OCC(=O)Nc2ccc(S(=O)(=O)Nc3ncccn3)cc2)c(C(C)(C)C)c1 | 47% (active)
Cc1ccccc1Cn1nnc2c(=O)[nH]c(C3CCN(C(=O)c4ccc(F)cc4)CC3)nc21 | 52% (active)
COc1ccc(NC(=O)c2sc3nc(C)c(C(=O)Nc4ccc(C)cc4C)c(-c4ccc(C)o4)c3c2N)cc1 | 51%
Cc1ccc2nc(Cl)c3cc(C(=O)N4CCCCC4C)sc3c2c1 (centres undefined) | 23% (active)
COc1ccc(C2C(=O)N(C3CCC(C)CC3)CC(=O)N2C2CCCC2)cc1OC (centres undefined) | -2% (active)
COc1cc(NS(=O)(=O)c2cc3c(cc2C)N(C)CCO3)cc(OC)c1OC | 90%
CC(C)(C)c1ccc(C(=O)Nc2nc3nc(-c4ccccc4)cc(=O)n3[nH]2)cc1 | 94%
COc1ccc(C(=O)c2cn(Cc3ccc(F)cc3)c3c(F)cc(F)cc3c2=O)cc1 | 103%
COc1ccc(Nc2nc3ccccc3nc2NS(=O)(=O)c2ccc(Cl)cc2)cc1OC | 29% (active)
COc1ccc(CCNC(=O)c2ccc(Cn3c(=O)c4cccn4c4cccnc43)cc2)cc1OC | 48% (active)
COc1cccc(C(=O)NCC(c2ccc(N(C)C)cc2)N2CCc3ccccc32)c1 (centres undefined) | 144%
COc1ccc(CC(=O)N2CC(=O)Nc3ccc(Br)cc3C2c2ccc(F)cc2)cc1OC (centres undefined) | 175%
CC1CCN(c2ccc(-c3cccc(NS(=O)(=O)c4ccc(Cl)s4)c3)nn2)CC1 | 72%
CCSc1nc(-c2ccc(Cl)cc2)nc2c1Cc1c(CO)cnc(C)c1O2 | 39% (active)
O=C(O)c1ccc(Nc2nc(-c3ccccc3)c3cc(Br)ccc3n2)cc1 | 21% (active)
Cc1cccc(CN2C(=O)c3ccccc3Sc3ccc(C(=O)NCCCN4CCOCC4)cc32)c1 | 37% (active)
O=C1CSC(c2ccccc2)N1Nc1nc(N2CCOCC2)nc(N2CCOCC2)n1 (centres undefined) | 101%
CCOc1ccc(NC(=O)Cn2c(=O)n(-c3ccccc3)c(=O)c3ccc(C(=O)NCc4ccc5c(c4)OCO5)cc32)cc1 | 107%
COc1cc(Cl)c(C)cc1NC(=O)c1cc2c(s1)-c1c(C)cccc1OC2 | 90%
COc1cc(Cl)c(C)cc1NC(=O)c1cnc(N2CCCCC2)c2ccccc12 | 115%
CCn1c(SCC(=O)Nc2ccc(C)c(C)c2)nnc1-c1nonc1NC(C)=O | 110%
Cc1ccc(C)c(N2CCN(C(=O)c3ccc4c(=O)n(CCc5ccccc5)c(=O)[nH]c4c3)CC2)c1 | 55% (active)

Compound | survival
O=C(N/N=C/c1ccc(OC(=O)c2ccco2)cc1)c1ccccn1 | 92%
Cc1ccc(C2Nc3cc(C)c(C)cc3-n3c(-c4ccccc4)c4c(=O)n(C)c(=O)n(C)c4c32)o1 (centres undefined) | 68%
COc1ccc(OC)c(CCNC(=O)C(C)n2c(C)c3cnn(-c4ccccc4)c(=O)c3c2C)c1 (centres undefined) | 82%
COc1ccc(CCNC(=O)Cn2c(-c3cccs3)cc3cc(F)ccc32)cc1OC | 83%
Cc1cccc(NC(=O)c2sc3nc(-c4cc5ccc(O)cc5oc4=O)[nH]c(=O)c3c2C)c1 | 46%
Cc1cc(F)ccc1NC(=O)CN1C(=O)CCc2cc(S(=O)(=O)N3CCOCC3)ccc21 | 76%
O=C(CSc1nc2c([nH]c3ccccc32)c(=O)n1-c1ccc(F)cc1)NCc1ccco1 | 81%
COC(=O)c1sccc1S(=O)(=O)N(CC(=O)Nc1cc(C)cc(C)c1)c1ccc(Cl)cc1 | 88%
CCNC(=O)c1ccc(CSc2nc3cccnc3n2Cc2ccc(OC)cc2)cc1 | 0% (active)
Cc1ccc(C)c(NC(=O)CSc2ncc3c(n2)-c2ccc(Cl)cc2N(C)S3(=O)=O)c1 | 74%
CCOc1ccccc1CN(CCc1ccc2c(c1)OCO2)Cc1cc(OC)c(OC)cc1OC | 56%
COc1ccccc1C(=O)Nc1nc(-c2ccccc2)ns1 | 45% (active)
Cc1cc(N2CCC(C)CC2)nc2ccc(NC(=O)CCC(=O)N3CCN(c4ccccc4F)CC3)cc12 | 52%
CC1=C(C(=O)Nc2ccccc2)C(c2ccncc2)n2nc(SCc3ccccc3Cl)nc2N1 (centres undefined) | 74%
CCOC(=O)c1[nH]c(C)c(CCC(=O)Nc2cc(Cl)c(OC)cc2OC)c1C | 122%
CCOc1ccc(Cn2nnc(C(=O)Nc3cccc(SC)c3)c2N)cc1 | 30% (active)
COc1ccc(-c2cc(C(F)(F)F)nc(SCC(=O)Nc3ccc(C(C)=O)cc3)n2)cc1 | 59%
COc1ccc(-c2ccc(-c3noc(-c4cc(OC)cc(OC)c4)n3)c(OC)n2)cc1 | 45%
COc1cccc(C(=O)NC(c2ccc(Cl)cc2)c2cc(Cl)c3cccnc3c2O)c1 (centres undefined) | 89%
CCOc1ccc(-n2ccnc2SCC(=O)Nc2cccc3ccccc23)cc1 | 68%
